From the supplement of paper PMC10849652 come the findings set out here.

Targets with a hit are over-represented here; the source holds about 7,900 in all. About 0.6% of all pairs of compound and target were hits.

UniProt Q13263, sequence (Q13263 whole entry, looked up): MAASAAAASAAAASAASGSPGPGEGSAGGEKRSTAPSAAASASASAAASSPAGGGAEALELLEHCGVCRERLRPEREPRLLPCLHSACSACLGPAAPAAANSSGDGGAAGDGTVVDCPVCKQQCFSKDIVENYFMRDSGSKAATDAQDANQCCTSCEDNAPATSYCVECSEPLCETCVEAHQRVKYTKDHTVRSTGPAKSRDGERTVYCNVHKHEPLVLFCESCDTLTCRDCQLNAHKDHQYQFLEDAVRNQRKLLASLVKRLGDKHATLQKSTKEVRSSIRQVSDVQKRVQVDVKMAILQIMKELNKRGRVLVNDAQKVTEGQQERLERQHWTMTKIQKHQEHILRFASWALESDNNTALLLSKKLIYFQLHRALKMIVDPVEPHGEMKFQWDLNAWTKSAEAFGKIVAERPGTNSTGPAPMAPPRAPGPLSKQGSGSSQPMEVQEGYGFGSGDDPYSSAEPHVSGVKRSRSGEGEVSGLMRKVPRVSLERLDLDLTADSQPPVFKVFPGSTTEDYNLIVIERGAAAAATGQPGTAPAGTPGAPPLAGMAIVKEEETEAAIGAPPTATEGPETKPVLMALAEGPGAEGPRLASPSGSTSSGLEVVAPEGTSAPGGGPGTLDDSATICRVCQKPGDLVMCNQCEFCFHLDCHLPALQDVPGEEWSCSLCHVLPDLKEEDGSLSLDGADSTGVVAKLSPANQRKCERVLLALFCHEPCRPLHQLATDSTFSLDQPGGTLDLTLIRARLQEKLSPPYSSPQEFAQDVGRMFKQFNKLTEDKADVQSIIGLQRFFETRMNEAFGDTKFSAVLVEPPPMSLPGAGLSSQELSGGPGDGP
UniProt Q99816, sequence (Q99816 whole entry, looked up): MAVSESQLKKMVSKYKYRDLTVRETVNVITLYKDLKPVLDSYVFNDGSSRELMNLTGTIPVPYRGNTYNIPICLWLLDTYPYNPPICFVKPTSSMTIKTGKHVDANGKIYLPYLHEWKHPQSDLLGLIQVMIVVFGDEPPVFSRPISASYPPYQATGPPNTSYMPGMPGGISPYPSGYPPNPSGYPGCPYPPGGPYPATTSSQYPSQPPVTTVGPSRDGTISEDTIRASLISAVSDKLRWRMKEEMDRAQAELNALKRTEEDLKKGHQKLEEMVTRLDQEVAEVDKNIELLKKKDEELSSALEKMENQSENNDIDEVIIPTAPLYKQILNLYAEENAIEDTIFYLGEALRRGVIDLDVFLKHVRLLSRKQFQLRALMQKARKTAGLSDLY
UniProt O00124, sequence (O00124 whole entry, looked up): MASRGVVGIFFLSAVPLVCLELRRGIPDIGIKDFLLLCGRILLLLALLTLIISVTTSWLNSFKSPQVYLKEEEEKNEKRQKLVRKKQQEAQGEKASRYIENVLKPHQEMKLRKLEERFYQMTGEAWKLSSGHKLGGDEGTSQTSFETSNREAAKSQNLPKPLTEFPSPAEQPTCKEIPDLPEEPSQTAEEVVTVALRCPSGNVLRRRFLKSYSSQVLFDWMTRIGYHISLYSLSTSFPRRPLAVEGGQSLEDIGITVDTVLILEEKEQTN
UniProt Q8IY95, sequence (Q8IY95 whole entry, looked up): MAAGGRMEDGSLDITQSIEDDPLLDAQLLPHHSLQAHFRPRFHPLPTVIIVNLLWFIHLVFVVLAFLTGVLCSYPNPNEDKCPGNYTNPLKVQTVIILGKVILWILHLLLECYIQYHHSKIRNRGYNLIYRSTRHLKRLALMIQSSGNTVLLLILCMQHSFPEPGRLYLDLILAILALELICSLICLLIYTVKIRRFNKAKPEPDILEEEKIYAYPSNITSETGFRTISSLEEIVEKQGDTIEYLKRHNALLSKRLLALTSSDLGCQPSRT
UniProt Q96ET8, sequence (Q96ET8 whole entry, looked up): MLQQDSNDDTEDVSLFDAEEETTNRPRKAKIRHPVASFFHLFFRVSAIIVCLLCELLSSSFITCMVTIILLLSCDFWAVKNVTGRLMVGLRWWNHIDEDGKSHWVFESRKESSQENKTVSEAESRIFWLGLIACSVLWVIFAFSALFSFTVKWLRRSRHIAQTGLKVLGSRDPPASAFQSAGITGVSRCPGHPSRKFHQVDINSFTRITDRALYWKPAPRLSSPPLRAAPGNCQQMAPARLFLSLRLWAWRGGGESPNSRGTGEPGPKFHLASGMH
UniProt Q8WVY7, sequence (Q8WVY7 whole entry, looked up): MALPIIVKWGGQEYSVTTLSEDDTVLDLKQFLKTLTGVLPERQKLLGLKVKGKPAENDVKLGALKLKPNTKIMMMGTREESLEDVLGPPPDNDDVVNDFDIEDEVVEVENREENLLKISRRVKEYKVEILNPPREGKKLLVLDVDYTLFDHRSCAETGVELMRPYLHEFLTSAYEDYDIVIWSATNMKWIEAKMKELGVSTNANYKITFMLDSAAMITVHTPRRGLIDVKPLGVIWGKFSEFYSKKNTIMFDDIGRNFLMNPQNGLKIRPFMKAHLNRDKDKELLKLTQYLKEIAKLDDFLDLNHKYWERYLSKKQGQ
UniProt Q641Q2, sequence (Q641Q2 whole entry, looked up): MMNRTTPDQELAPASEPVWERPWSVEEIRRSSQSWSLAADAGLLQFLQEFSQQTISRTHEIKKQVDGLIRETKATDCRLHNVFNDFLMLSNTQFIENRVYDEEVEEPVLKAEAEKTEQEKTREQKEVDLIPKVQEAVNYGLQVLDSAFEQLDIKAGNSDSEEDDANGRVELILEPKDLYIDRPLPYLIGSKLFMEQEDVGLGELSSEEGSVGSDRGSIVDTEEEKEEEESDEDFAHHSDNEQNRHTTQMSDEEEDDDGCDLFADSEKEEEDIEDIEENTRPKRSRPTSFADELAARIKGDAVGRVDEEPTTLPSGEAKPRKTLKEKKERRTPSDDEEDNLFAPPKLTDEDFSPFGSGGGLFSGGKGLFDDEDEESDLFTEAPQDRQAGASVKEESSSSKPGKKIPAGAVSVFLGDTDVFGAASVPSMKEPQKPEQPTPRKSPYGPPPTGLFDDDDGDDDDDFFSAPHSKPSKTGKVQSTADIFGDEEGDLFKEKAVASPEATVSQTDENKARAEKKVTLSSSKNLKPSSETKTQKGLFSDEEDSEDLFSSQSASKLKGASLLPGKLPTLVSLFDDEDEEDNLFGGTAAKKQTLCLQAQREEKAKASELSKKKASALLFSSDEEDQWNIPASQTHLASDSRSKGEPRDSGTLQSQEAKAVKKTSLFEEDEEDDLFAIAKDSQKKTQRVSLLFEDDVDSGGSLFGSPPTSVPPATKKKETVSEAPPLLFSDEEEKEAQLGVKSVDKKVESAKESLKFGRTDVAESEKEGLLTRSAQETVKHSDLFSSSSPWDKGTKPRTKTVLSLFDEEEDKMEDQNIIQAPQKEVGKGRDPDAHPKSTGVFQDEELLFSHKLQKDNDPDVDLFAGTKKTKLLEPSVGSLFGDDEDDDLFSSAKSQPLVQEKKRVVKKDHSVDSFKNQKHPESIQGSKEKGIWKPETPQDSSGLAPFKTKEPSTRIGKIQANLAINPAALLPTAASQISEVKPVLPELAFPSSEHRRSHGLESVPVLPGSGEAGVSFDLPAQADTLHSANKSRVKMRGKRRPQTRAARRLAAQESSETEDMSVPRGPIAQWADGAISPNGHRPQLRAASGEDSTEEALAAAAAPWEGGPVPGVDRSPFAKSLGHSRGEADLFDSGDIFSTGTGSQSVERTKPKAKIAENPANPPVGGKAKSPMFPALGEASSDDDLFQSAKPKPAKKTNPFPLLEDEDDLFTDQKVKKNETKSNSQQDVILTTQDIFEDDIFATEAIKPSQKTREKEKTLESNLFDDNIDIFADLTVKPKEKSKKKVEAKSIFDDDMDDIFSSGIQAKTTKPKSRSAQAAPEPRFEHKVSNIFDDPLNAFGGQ
UniProt Q9UBK9, sequence (Q9UBK9 whole entry, looked up): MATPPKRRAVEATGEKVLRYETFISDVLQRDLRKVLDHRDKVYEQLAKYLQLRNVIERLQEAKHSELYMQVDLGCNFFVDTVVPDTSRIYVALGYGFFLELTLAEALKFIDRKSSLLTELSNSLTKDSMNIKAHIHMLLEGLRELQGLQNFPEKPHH
UniProt P22314, sequence (P22314 whole entry, looked up): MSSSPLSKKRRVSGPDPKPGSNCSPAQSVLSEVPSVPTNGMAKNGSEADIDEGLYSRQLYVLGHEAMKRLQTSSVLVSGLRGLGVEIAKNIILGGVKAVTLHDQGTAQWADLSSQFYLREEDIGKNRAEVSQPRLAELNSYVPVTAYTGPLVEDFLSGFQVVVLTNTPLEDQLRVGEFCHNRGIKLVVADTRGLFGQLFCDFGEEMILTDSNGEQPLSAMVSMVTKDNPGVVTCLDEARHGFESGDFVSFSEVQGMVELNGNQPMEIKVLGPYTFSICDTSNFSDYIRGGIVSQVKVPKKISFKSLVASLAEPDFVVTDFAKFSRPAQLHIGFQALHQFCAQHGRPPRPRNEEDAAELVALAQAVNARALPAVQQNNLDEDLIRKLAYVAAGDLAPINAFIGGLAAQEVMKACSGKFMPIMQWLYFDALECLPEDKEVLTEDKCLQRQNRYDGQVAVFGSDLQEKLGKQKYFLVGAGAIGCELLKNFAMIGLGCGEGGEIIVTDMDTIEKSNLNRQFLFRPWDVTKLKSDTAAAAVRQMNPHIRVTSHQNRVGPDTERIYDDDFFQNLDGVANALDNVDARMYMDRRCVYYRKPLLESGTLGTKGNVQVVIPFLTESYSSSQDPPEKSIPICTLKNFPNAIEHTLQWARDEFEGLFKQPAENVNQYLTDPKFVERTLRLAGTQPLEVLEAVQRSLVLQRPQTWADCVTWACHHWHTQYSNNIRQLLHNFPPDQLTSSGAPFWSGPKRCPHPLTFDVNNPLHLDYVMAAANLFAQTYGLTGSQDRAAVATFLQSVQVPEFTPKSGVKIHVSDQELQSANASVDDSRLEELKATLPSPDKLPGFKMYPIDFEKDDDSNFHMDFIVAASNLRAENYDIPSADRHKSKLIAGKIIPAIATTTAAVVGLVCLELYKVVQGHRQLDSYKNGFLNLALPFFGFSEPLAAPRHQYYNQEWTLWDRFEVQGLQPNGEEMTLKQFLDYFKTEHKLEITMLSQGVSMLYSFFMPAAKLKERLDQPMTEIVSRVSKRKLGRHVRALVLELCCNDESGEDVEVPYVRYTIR

Compound in the test: c1cn2cc(-c3ccc4cn[nH]c4c3)nc(Nc3ccc(N4CCOCC4)cc3)c2n1 [entospletinib]
Nature of the test: log2 fold change, soluble protein after heating vs DMSO (PISA); higher = thermal stabilisation; K562 cells, 10 uM, 30 min; active = over 0.2 and 3.5 SD of the protein, either way, in both replicates (recomputed). An outline of the steps: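 Aliquots of K562 cells (2×10^6 cells/mL) treated with 10 μM compound for 30 min were heated for 3 min over 48°C-58°C. After pooling and extraction in PBS with 0.5% NP-40 at 4°C, soluble protein from a 21,000xg, 90 min spin was quantified by TMTpro 16plex LC-MS/MS with channel sums equalised. Thermal stability is expressed against control samples, from duplicates, as a log2 fold change.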
Consider WARS2 (UniProt Q9UGM6), for which the log2 fold change is -0.042 (inactive). Next, UBA1 (UniProt P22314): -0.025 (inactive); VPS35L (UniProt Q7Z3J2): 0.011 (inactive). The value for WDR62 isoform 4 (UniProt O43379) was -0.043 (inactive); that for TMEM192 (UniProt Q8IY95) was 0.071 (inactive). Regarding TRIM28 (UniProt Q13263), the log2 fold change is -0.025 (inactive). The value for TNPO3 (UniProt Q9Y5L0) was -0.048 (inactive).

As to UPF3B (UniProt Q9BZI7), the log2 fold change is 0.098 (inactive). The value for TUBA4A (UniProt P68366) was -0.031 (inactive). For the target WBP4 (UniProt O75554), the log2 fold change is 0.036 (inactive). Next, VDAC1 (UniProt C9JI87): -0.088 (inactive); TNFRSF10A (UniProt O00220): 0.011 (inactive).

As to TRAM1 (UniProt Q15629), the log2 fold change is 0.145 (inactive). Next, WARS1 (UniProt G3V5U1): 0.342 (inactive). On to VPS11 (UniProt Q9H270), for which the log2 fold change is 0.04 (inactive). In the case of TSG101 (UniProt Q99816), the log2 fold change was -0.014 (inactive).

On to USP48 isoform 8 (UniProt Q86UV5), for which the log2 fold change is 0.067 (inactive). The value for UBXN8 (UniProt O00124) was -0.231 (inactive); that for TRIM44 (UniProt Q96DX7) was 0.007 (inactive). The value for UBE2J2 isoform 3 (UniProt Q8N2K1) was -0.028 (inactive). For the target TRPT1 isoform 4 (UniProt Q86TN4), the log2 fold change was 0.051 (inactive). The value for XPO6 (UniProt Q96QU8) was -0.027 (inactive); that for WRB (UniProt O00258) was 0.005 (inactive); that for UCHL5 isoform 3 (UniProt Q9Y5K5) was -0.025 (inactive). Next, TVP23C (UniProt Q96ET8): 0.419 (active); WDR41 (UniProt Q9HAD4): -0.019 (inactive). As for TMEM9 (UniProt Q9P0T7), the log2 fold change is -0.05 (inactive).

Consider UBLCP1 (UniProt Q8WVY7), for which the log2 fold change was -0.013 (inactive).

Take TTC33 (UniProt Q6PID6): the log2 fold change was 0.094 (inactive). The value for TTI2 (UniProt Q6NXR4) was 0.062 (inactive); that for VPS33A (UniProt Q96AX1) was 0.099 (inactive); that for UBC (UniProt P0CG48) was 0.068 (inactive).

For the target WASHC2A (UniProt Q641Q2), the log2 fold change was 0.03 (inactive). The value for TNNC2 (UniProt P02585) was -0.038 (inactive). In the case of TNFAIP8 isoform 4 (UniProt O95379), the log2 fold change is 0.036 (inactive). Next, UXT isoform 2 (UniProt Q9UBK9): -0.012 (inactive); TNPO2 (UniProt O14787): -0.063 (inactive); TRMT61A (UniProt Q96FX7): 0.123 (inactive).

TRIM23 (UniProt P36406): the log2 fold change was -0.041 (inactive). The value for WDR11 (UniProt Q9BZH6) was -0.403 (inactive).
